We go through three molecules from PubChem BioAssay.

Experiment [1] is described as follows: P. berghei load reduction in hepatocytes – cell-based, HepG2, luciferase luminescence, HepG2 viability, primary screen (AID 624349).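 Also: 100% = mean of DMSO negative control wells on the same plate.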 The following applies: P. berghei liver stage in HepG2, luciferase luminescence, concentration not given here; parasite load remaining: stronger effect = lower value; viability: measured here: HepG2 viability without parasites.
Experiment [2] is described as follows: signal quenchers or enhancers, Cy5 substrate/SSB – biochemical, NIH Clinical Collection, E. coli SSB, artefact control for HCV NS3 helicase inhibitor project (AID 743268; call rule not given here). The settings on record: Cy5-oligo bound E. coli SSB, fluorescence interference.
Experiment [3] deals with Hepatitis C virus NS3 helicase. As to the kind of experiment: blockers of NS3h binding to DNA – biochemical, fluorescence polarization, NIH Clinical Collection, primary screen (AID 743270; call rule not given here). The following applies: NS3 helicase binding to Cy5-dT15 DNA, stronger effect = higher value, concentration not given here.
Experiment [4] concerns the target Single-stranded DNA-binding protein (Escherichia coli (strain K12)) (UniProt P0AGE0). As to the kind of experiment: SSB-ssDNA binding inhibitors – biochemical, fluorescence polarization, NIH Clinical Collection, counter-screen for HCV NS3 helicase inhibitor project (AID 743271; in the data active = inhibition above about 28%). The settings on record: E. coli SSB-DNA binding, stronger effect = higher value, concentration not given here.

The nature of experiment [5]: compounds distorting NS3 helicase fluorescence signal – biochemical, NIH Clinical Collection, artefact control for HCV NS3 helicase inhibitor project (AID 743272; call rule not given here;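 also: HCV NS3 helicase with a Cy5 labelled single stranded DNA probe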). The following applies: fluorescence interference counterscreen, HCV NS3 helicase assay; stronger effect = lower value.
Experiment [6] can be described thus: Wnt pathway potentiators raising nuclear beta-catenin – imaging, WNT3A-conditioned medium, mouse C2C12, NPC library, primary screen (AID 1117326; in the data active = nuclear beta-catenin stimulation mostly above about 4.2%, no sharp cut-off; inactive = mostly below about 10%). The settings on record: stronger effect = higher value.
Experiment [7] can be described thus: stimulators of insulin release from INS-1E, primary screen, cell-based, 5 mM glucose, NPC library (AID 1117329;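 active = compound raises insulin release from rat beta cells at 5 mM glucose, no numeric limit stated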). The settings on record: rat INS-1E insulin secretion, at 10 µM, stronger effect = higher value.
A short description of experiment [8]: growth inhibition of GSK3B-pretreated HCT116 cells – cell-based, CellTiter-Glo, 0.2 to 20 µM (AID 1117336;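 active = compounds lowering colon cancer cell viability after pretreatment blocking the GSK3B kinase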). The following applies: HCT116 viability after GSK3B inhibitor, at 20 µM, stronger effect = higher value.
A short description of experiment [9]: inhibition of endothelial tube formation, primary screen, imaging, VEGF stimulated, CD31 staining, tube area, NPC library (AID 1117340;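 active = compound that reduces growth-factor-driven endothelial tube area in a mixed cell culture, no cutoff stated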). The settings on record: VEGF-stimulated ADSC/ECFC co-culture, at 10 µM, stronger effect = higher value.
The nature of experiment [10]: GLP1 release stimulators, primary, NCI-H716, NPC library (AID 1117341;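 active = compound raises GLP1 secretion from the human gut endocrine cells, with no numeric limit stated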). The following applies: NCI-H716 cells, at 10 µM, stronger effect = higher value.
A short description of experiment [11]: HCT116 colon cancer cell growth inhibition, primary screen, CellTiter-Glo luminescence, NPC library (AID 1117342;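 active = compounds that lower survival of HCT116 colon cancer cells in the luminescence readout, no numeric limit stated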). The following applies: at 20 µM (top of the series).
The nature of experiment [12]: reduced SW480 viability measured with CellTiter-Glo, NPC library, primary (AID 1117343;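 active = compounds that lower viability of the colon cancer cells in the luminescence readout, with no numeric limit stated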). The settings on record: CellTiter-Glo luminescence; at 20 µM (top of the series).
The nature of experiment [13]: NPC library primary testing for decreased DLD-1 cell viability via CellTiter-Glo (AID 1117346;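 active = compounds that lower survival of DLD-1 colon cancer cells in the luminescence readout, no cutoff given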). The settings on record: DLD-1 viability, CellTiter-Glo luminescence; at 20 µM (top of the series).
Experiment [14] concerns the target 6-phosphogluconate dehydrogenase, decarboxylating (Homo sapiens) (UniProt P52209). As to the kind of experiment: inhibition of human phosphogluconate dehydrogenase – biochemical, recombinant enzyme, NADPH absorbance, primary screen (AID 1159550;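 active = at least 20% inhibition of 6-phosphogluconate dehydrogenase activity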). The settings on record: recombinant 6PGD, NADPH absorbance 341 nm; at 10 µM; stronger effect = higher value.
Experiment [15] can be described thus: viability loss with induced miR-34 in A549 – imaging, A549 dox-inducible miR-34, nuclei and caspase counts, primary screen (AID 1347080;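 active = compounds whose cell count with miR-34 switched on is under 0.7 times the count with it off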). The following applies: A549 miR-34 inducible, Hoechst nuclei count, 48 h.
Experiment [16] is described as follows: MELAS cybrid and Rieske KO viability enhancers – cell-based, MELAS cybrids, Rieske KO mouse fibroblasts, CellTiter-Glo, primary screen (AID 1508586;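 active = mean z-score across replicates of 1.96 or higher in either the MELAS or the Rieske mutant cell line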;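 also: z relative to plate mean and SD of compound and empty wells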). The settings on record: low glucose.
The target in experiment [17] is NAD(+) hydrolase SARM1 (Homo sapiens) (UniProt Q6SZW1). As to the kind of experiment: blocking NAD cleavage by SARM1 SAM-TIR – cell lysate, NAD-Glo luminescence (AID 1508614;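 active = compound whose remaining NAD level is above about 45 nM, limit read from the data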;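 also: higher remaining NAD means stronger inhibition of SARM1 NADase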). The following applies: SAM-TIR HEK293T lysate NADase, at 1 µM, stronger effect = higher value.
NAD(+) hydrolase SARM1 (Homo sapiens), sequence (Q6SZW1 whole entry, looked up, the tested form may be a part): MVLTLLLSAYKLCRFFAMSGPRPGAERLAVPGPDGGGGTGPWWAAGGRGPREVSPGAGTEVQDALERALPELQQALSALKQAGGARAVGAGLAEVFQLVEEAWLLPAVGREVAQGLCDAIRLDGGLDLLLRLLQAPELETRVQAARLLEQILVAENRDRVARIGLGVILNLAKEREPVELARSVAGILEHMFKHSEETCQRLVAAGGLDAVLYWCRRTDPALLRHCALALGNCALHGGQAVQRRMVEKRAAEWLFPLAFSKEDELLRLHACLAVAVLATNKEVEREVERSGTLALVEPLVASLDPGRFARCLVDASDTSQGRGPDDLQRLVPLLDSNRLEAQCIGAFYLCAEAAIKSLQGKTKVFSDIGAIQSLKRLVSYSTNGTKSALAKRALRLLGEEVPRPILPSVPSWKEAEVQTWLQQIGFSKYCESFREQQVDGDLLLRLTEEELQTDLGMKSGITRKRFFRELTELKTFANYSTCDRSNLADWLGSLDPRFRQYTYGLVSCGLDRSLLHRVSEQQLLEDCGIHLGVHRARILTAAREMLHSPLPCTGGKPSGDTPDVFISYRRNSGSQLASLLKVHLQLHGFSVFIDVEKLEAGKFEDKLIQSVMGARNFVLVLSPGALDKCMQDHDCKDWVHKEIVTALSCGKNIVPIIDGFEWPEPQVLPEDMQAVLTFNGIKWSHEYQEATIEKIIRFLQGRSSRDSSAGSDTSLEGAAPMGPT
The target in experiment [18] is Mitogen-activated protein kinase 7 (Homo sapiens) (UniProt Q13164). Nature of the experiment: Gal4-ERK5 driven luciferase induction – cell-based, HTS, primary screen (AID 1508626;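 active = luciferase signal above three times the same-plate solvent-only control wells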;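 also: luciferase driven by Gal4-ERK5 fusion binding five Gal4 sites before minimal TATA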). The following applies: HeLa Gal4-ERK5 transactivation, 18 h, at 5 µM, stronger effect = higher value.
Mitogen-activated protein kinase 7 (Homo sapiens), sequence (Q13164 whole entry, looked up, the tested form may be a part): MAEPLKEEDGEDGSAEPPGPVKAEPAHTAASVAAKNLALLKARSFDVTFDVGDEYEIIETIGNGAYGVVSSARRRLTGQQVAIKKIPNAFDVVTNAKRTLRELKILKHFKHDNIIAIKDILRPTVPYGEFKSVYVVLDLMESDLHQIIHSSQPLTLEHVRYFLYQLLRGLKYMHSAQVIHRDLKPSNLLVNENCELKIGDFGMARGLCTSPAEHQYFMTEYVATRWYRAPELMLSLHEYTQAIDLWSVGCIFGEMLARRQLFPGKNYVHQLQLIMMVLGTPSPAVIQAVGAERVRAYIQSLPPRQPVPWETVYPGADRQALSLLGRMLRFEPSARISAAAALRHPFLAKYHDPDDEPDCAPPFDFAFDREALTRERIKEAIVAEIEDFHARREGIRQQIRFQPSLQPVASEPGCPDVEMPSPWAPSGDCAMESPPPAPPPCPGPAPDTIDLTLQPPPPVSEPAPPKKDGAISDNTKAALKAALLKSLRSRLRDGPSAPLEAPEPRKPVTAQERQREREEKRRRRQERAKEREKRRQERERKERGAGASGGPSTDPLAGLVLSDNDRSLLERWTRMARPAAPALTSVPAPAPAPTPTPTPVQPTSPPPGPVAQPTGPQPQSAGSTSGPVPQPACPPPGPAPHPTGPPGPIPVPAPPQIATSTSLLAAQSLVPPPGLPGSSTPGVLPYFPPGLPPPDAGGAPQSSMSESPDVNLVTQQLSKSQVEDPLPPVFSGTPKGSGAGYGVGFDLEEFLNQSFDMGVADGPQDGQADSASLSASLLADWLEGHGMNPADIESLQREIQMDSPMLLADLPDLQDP
A further experiment concerns F380Y. Nature of the experiment: BK channel mutant inhibitors and activators – cell-based, U2OS BacMam, thallium flux, beta subunits, selectivity assay, profiling panel (AID 1259406;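 active = thallium flux through the channel raised or lowered by more than 3 SD from vehicle-only wells, actives on both sides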;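 also: initial slope of Thallos dye fluorescence rise after thallium is added; log ratio against the mean of 0.3% DMSO vehicle wells on the same plate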). The settings on record: U2OS BacMam BK variants, at 30 µM.
Experiment [19] can be described thus: EMT-state selective cytotoxicity in co-culture – imaging, PC-3E GFP, TEM4-18 mCherry, primary screen (AID 1345086;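 active = compounds killing one labelled cell type while sparing the other, by normalised counts and ratio limits, not self-fluorescent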;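 as to all read-outs here: cells exposed to compound for 72 h before imaging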;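 as to red/green cell ratio (normalised): normalised mesenchymal count divided by normalised epithelial count so high means epithelial killing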). The settings on record: PC-3E GFP / TEM4-18 mCherry co-culture, imaging cell counts, at 1 µM; for red/green cell ratio (normalised): actives lie on both sides, counts scaled to control wells, 1 = unselective.
Setting [20] is: stronger effect = lower value, cell number ratio, induced over uninduced.
Where [21] appears, read: measured here: relative caspase fold change +Dox/-Dox.
[22] abbreviates: measured here: total cells with miR-34 induction, stronger effect = lower value.
Where [23] appears, read: measured here: total cells without miR-34 induction.
[24] abbreviates: MELAS cybrid survival, CellTiter-Glo 48 h, stronger effect = higher value.
Setting [25] is: Rieske KO mouse fibroblast survival, CellTiter-Glo 72 h.
Setting [26] is: measured here: epithelial PC-3E GFP cell survival.
Setting [27] is: measured here: mesenchymal TEM4-18 mCherry cell survival.

Values joined by “and” are separate entries in the source; they are usually repeats but may differ in a detail not shown here. Identical values can stand only once. Some compounds were tested as several samples or in several runs, with calls that do not always agree. Active and inactive are the calls of the source. Rule as the data show it, unless noted: active = parasite load remaining mostly below about 12% (no sharp cut-off); inactive = mostly above about 10%.

6-phosphogluconate dehydrogenase, decarboxylating (Homo sapiens), sequence (P52209 whole entry, looked up): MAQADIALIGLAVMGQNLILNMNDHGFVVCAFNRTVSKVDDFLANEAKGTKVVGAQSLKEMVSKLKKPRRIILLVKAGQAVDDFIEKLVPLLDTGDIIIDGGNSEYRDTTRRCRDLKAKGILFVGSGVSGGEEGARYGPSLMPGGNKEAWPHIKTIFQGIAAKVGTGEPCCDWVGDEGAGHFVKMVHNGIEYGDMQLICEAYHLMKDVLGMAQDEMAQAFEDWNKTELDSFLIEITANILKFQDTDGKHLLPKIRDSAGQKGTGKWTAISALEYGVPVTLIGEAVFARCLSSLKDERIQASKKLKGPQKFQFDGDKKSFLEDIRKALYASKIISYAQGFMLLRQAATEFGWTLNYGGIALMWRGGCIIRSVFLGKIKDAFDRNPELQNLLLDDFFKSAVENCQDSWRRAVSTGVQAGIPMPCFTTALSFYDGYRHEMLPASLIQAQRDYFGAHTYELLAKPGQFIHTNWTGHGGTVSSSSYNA

In the case of `C#C[C@]1(O)CC[C@H]2[C@@H]3CCC4=CC(=O)CC[C@@H]4[C@H]3CC[C@@]21CC`, in experiment [1], the parasite load remaining was 51.8% (inactive) and 75.6% (inactive) and 14.7% (inactive). Further, the viability in experiment [1] is 93.6% and 73.1% and 73.5%. Also, the results for the fluorescence ratio in experiment [2] and in experiment [5] were 1.02 (inactive) and 0.96 (inactive), respectively. For the same molecule, the inhibition was -3.56% (inactive) in experiment [3], -0.1% (inactive) in experiment [4] and -0.702% (inactive) in experiment [14]. For the same molecule, the nuclear beta-catenin stimulation in [6] (at 10 µM) is 2.2% (inactive); in experiment [6] (stimulation, at 2 µM), -0.1%. For the same molecule, the insulin secretion stimulation in [7] is -1.1% (inactive). Also, the viability decrease in [8] was -54.4% (inactive). In addition, in experiment [9], the tube area decrease was 0.1% (inactive). The GLP1 secretion stimulation in experiment [10] is 4.1% (inactive). Moreover, the inhibition of viability in experiment [11] is -5.1% (inactive). The viability decrease (inhibition) in experiment [12] was 4.3% (inactive); in experiment [13], -24.6% (inactive). Moreover, the fold change is 0.855 (inactive) and 0.976 (inactive) and 0.873 (inactive) in experiment [15] (setting [20]); 1.39 and 1.03 and 0.879 in [15] (setting [21]). The cell count was 8700 and 5730 and 8530 in experiment [15] (setting [22]); 10200 and 5870 and 9770 in experiment [15] (setting [23]). Moreover, the z-score in [16] (setting [24]) was 1.16 (inactive) and 0.00976 (inactive); in [16] (setting [25]), 1.41 and 0.657. Moreover, the remaining NAD in experiment [17] is 10 nM (inactive). Also, in experiment [18], the luciferase signal was 44 AU (inactive). Moreover, the log fold change Tl+ flux with F380Y is 0.0315 (inactive).
In the case of `CCOC(=O)C1=C(COCCN)NC(C)=C(C(=O)OC)C1c1ccccc1Cl` (stereo unspecified), the parasite load remaining in experiment [1] was 22.9% (inactive) and 39.3% (inactive) and 49.9% (inactive). The viability in experiment [1] was 107% and 67.5% and 111%. The nuclear beta-catenin stimulation in experiment [6] (at 10 µM) was 87.9% (active); in [6] (stimulation, at 2 µM) it was 10%. The insulin secretion stimulation in [7] was 11.6% (inactive). Moreover, the viability decrease in experiment [8] is 99.2% (active). Also, the tube area decrease in experiment [9] was 87.8% (active). For the same molecule, the GLP1 secretion stimulation in experiment [10] is 0.5% (inactive). Further, the inhibition of viability in experiment [11] is 99.3% (active). The viability decrease (inhibition) in [12] was 102% (active); in [13] it was 92% (active). In addition, the inhibition in experiment [14] is 3.33% (inactive). In addition, the red/green cell ratio (normalised) in [19] was 0.9 (inactive). The normalised cell number came out at 1.26 in [19] (setting [26]) and 1.13 in [19] (setting [27]). Besides, the z-score in experiment [16] (setting [24]) was -0.269 (inactive) and 0.142 (inactive) and -0.356 (inactive); in experiment [16] (setting [25]), 0.139 and -0.0453 and -0.413. For the same molecule, the remaining NAD in experiment [17] is 10 nM (inactive). In experiment [18], the luciferase signal is 104 AU (inactive).
With `C[C@@H]1CC(=O)NN=C1c1ccc(NN=C(C#N)C#N)cc1`, the nuclear beta-catenin stimulation in [6] (at 10 µM) was 7.5% (inactive) and 2.8% (inactive); in [6] (stimulation, at 2 µM), 0% and -0.4%. The insulin secretion stimulation in [7] is -2.9% (inactive) and -1.5% (inactive). For the same molecule, in experiment [8], the viability decrease is -8.85% (inactive) and 2.3% (inactive). For the same molecule, the tube area decrease in [9] was 41.6% (active) and 22.4% (inactive). In addition, the GLP1 secretion stimulation in experiment [10] was 1.1% (inactive) and -7% (inactive). The inhibition of viability in [11] was -20.6% (inactive) and 6.9% (inactive). For the same molecule, the viability decrease (inhibition) in [12] is 30.7% (inactive) and -5.7% (inactive); in [13] it was 12.6% (inactive) and 21.9% (inactive). The red/green cell ratio (normalised) in experiment [19] was 1.17 (inactive). Also, the normalised cell number came out at 1.03 in experiment [19] (setting [26]) and 1.21 in [19] (setting [27]). Moreover, the values for the fold change in experiment [15] (setting [20]) and in [15] (setting [21]) were 0.967 (inactive) and 0.752, respectively. The results for the cell count in experiment [15] (setting [22]) and in [15] (setting [23]) were 8720 and 9020, respectively. In [17], the remaining NAD was 10 nM (inactive).
